Source: PubChem (National Center for Advancing Translational Sciences (NCATS))
The list is not random: actives were taken first. Their share in the collection is about 20%.
Shiga toxin inh: Shiga toxin inhibition; Vero cells, Shiga toxin protein synthesis inhibition reporter; AID 2315; 290,000 tested, 9.2% active; inhibition, % at 38.7 µM; in the data active = inhibition mostly above about 28%, no sharp cut-off; inactive = mostly below about 43%; note: 0% is about no effect
Pf growth 96h: P. falciparum growth inhibition at 96 hours | AID 504834 | P. falciparum luciferase reporter growth, 96 h | Potency, µM (doses to about 28.7 µM), for inactives: top-dose activity change, negative = inhibition, hits mostly inhibitors | 320,000 tested, 6.9% active; note: potency is the fitted concentration of half-maximal effect; % is set by controls: 0 for no effect and ±100 for the full control effect
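P. falciparum expressing integrated firefly luciferase grown in erythrocytes (2% hematocrit, 0.05% parasitemia final) with compounds for 96 hours at 37 C, 5% CO2. Growth inhibition read as loss of luminescence after adding luciferase detection reagent.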
HCMV antiviral: inhibitors of human cytomegalovirus. 410,000 tested, 4.5% active. activity change, negative = inhibition, % at 57.5 µM. AID 1259415. HFF cells, HCMV-luciferase reporter, 72 h; stronger effect = lower value; in the data active = activity change below about -60%; inconclusive = no clear call, values can overlap the other calls; inactive = above about -39%; note: % is set by controls: 0 for no effect and ±100 for the full control effect
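Inhibition of viral replication was scored as loss of reporter luminescence in HFFs infected with HCMV-luciferase (MOI 1 PFU/cell) for 72 h; compounds tested at 2 doses, normalized to buffer and Salinomycin controls.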
Cycloheximide cs: affects cycloheximide protein synthesis inhibition readout, counter-screen; cell reporter, cycloheximide protein synthesis inhibition counterscreen; max response, %; 300,000 tested, 12% active; AID 2314; in the data active = max response mostly above about 13%, no sharp cut-off; inactive = mostly below about 14%; note: read at 38.3 µM for the half of the compounds with a filed dose; 0% is about no effect
Pf growth 48h: inhibits P. falciparum growth in the first generation, 48 h | P. falciparum luciferase growth in erythrocytes, 48 h | Potency, µM (highest dose often 28.7 µM), for the others: at the top dose activity change, negative = inhibition, most hits filed as inhibitors | AID 504832 | 310,000 tested, 5.9% active; note: potency is the fitted concentration of half-maximal effect; % is set by controls: 0 for no effect and ±100 for the full control effect
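Luciferase-expressing parasites in RBCs, 2% Hct / 0.1% parasitemia final; RPMI 1640 + 0.5% Albumax; 37 C, 5% CO2, one generation; luminescence read-out, lower signal = inhibition.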
The depositor's hits bear a star; i = inactive; ? = inconclusive; . = no result given; + = active, no number. Unless noted, calls come from the whole dose curve; as a rule, active = well fitted inhibition curve with a large enough effect; inconclusive = small, poorly fitted or top-dose-only effect, or another doubt; inactive = no such curve, though single readings can be large or run the other way.

SMILES | Shiga toxin inh | Pf growth 96h | HCMV antiviral | Cycloheximide cs | Pf growth 48h
COCCOC1CCN(Cc2cn(Cc3ccccc3)nc2-c2cc3ccccc3o2)CC1 | -4.7 | 30.5% | 2.4 | -3.7 | ?
O=C(N/C(=C/c1cccc([N+](=O)[O-])c1)C(=O)N1CCCCCC1)c1cccs1 | -67.2 | 73.7% | -29.5 | 14.3 | 0.4%
CC(C)(C)C(=O)/C=C/c1ccc(Oc2ccccc2)cc1 | 120.0* | 46.9% | ? | 49.5* | 161.0%
O=C(CCCSc1nc2ccccc2[nH]1)N1CCN(c2ccccc2)CC1 | 54.8 | ? | -16.0 | 1.9 | ?
COc1ccc(CC(=O)NC(C)c2ccc3ccccc3c2)cc1 (centres undefined) | -0.9 | ? | 41.3 | -2.5 | 26.8%
Cc1ccc(C2(C)NC(=O)N(CC(=O)NNC(=O)c3ccccc3F)C2=O)cc1 (centres undefined) | . | 8.7% | 2.2 | . | 28.6%
Cc1ccc(CNC(=O)c2ccc(COc3ccccc3)cc2)cc1 | 22.6 | -10.0% | -63.4* | -1.8 | -5.2%
O=C(NC1CCCCC1)C(c1ccc(F)cc1)N(C(=O)c1cccs1)c1ccc2c(c1)OCO2 (centres undefined) | -13.4 | 20.1% | -1.1 | -2.7 | -0.9%
CCOC(=O)c1c(NC(=O)CN(CC)CC)sc2c1CCN(C(=O)OCC)C2 | -22.1 | 8.28µM* | ? | -1.8 | 9.28µM*
CCOC(=O)C1(C)C=C(Nc2cccc(C(=O)O)c2)C(=O)N1c1cccc(C(=O)O)c1 (centres undefined) | . | . | 0.5 | . | .
COc1cccc(/C=N/N2CCN(c3ccccc3OC)CC2)c1 | + | 57.3% | 60.6 | 49.4* | 94.5%
COCn1ccnc1C(O)(c1ccc(OC)cc1)c1ccc(OC)cc1 | -3.4 | 11.9% | -1.2 | -0.8 | 6.4%
CSCC[C@H](NC(=O)CN)C(=O)N[C@@H](CC(=O)O)C(=O)N[C@@H](CO)C(=O)N[C@@H](CC(C)C)C(=O)N[C@@H](C)C(=O)N[C@@H](Cc1ccccc1)C(=O)N[C@@H](CO)C(=O)NCC(=O)NCC(=O)N[C@@H](CC(C)C)C(N)=O | -4.3 | . | . | 6.2 | .
COc1ccccc1-n1c(-c2ccc(C)cc2)nc2ccccc2c1=O | 47.6* | -27.5% | -11.2 | 28.5* | ?
CC(=O)Nc1c(C(=O)N2CCOCC2)sc2nc3c(cc12)COC(C)(C)C3 | -21.1 | ? | 8.6 | 5.9 | 10.6%
Cc1ccc(O)c(C(=O)CC(=O)c2ccccc2Cl)c1 | 81.3* | 15.6% | -9.4 | 37.7* | 14.7µM*
Cc1c(-c2ccccc2)sc2nc[nH]c(=S)c12 | -23.3 | -1.2% | 32.1 | 9.8 | 5.9%
O=C(c1cccs1)N1CCC(N2CCN(c3ccccc3)CC2)CC1 | 6.1 | 3.29µM* | -1.3 | 0.7 | 0.8%
COc1cc(/C=N/NC(=O)c2c(-c3c(Cl)cccc3Cl)noc2C)ccc1OCC(N)=O | -14.7 | 5.6% | -5.3 | -1.4 | 0.0%
Cc1ccc(-c2nc(CCNC(=O)C(=O)Nc3ccc(C)cc3C)cs2)cc1 | . | . | 15.4 | . | .
Cc1ccnc(NC(=O)C2CCCN(S(=O)(=O)c3ccc4[nH]c(=O)ccc4c3)C2)c1 (centres undefined) | 12.3 | ? | -8.1 | 11.4 | -0.8%
O=C(NNC(=O)c1cccnc1Cl)c1ccc(F)cc1 | -3.2 | 23.7% | . | 2.5 | 11.8%
CCOC(=O)CN1C(=O)C(C)(C)Oc2ccc(C(=O)Nc3ccccc3)cc21 | 36.2 | ? | -29.2 | 13.5* | ?
Cn1c(O)c(/C=N/NC(=O)c2cc3ccccc3cc2O)c2ccccc21 | 79.8* | ? | -23.8 | 20.8 | ?
Cc1ccc(CCNC(=O)c2sc3ncccc3c2-n2cccc2)cc1 | . | . | -7.5 | . | .
SMILES | Shiga toxin inh | Pf growth 96h | HCMV antiviral | Cycloheximide cs | Pf growth 48h
COc1ccc(S(=O)(=O)N2CCCCC2)cc1C(=O)Nc1cccc(C(F)(F)F)c1 | . | . | 11.3 | . | .
O=[N+]([O-])c1ccc(-c2cnc[nH]2)cc1 | 52.7* | 95.9% | 16.0 | 26.2* | 109.5%
Cc1ccccc1-n1c(-c2ccoc2)nc2ccccc2c1=O | 12.1 | 4.15µM* | ? | 6.8 | -20.7%
Cc1ccc(N/C=C/C(=O)c2ccccc2)cc1Br | . | 260.0% | 222.6 | 54.0* | 259.2%
Cc1cccnc1NC(=O)c1sc2ccccc2c1Cl | 90.0* | 98.2% | 44.6 | 50.7* | 92.3%
CC1(C)Cc2nc3sc(C(N)=O)c(N)c3cc2CO1 | 31.2 | 47.5% | -10.4 | 30.8* | 37.6%
COc1ccc(C[C@H]2CN3C(=NC[C@@H]3Cc3ccc(O)cc3)N2C[C@H](C)NC(=O)CCC2CCCCC2)cc1 | -3.8 | 0.928µM* | 67.0 | -7.4 | 2.08µM*
CCCCn1c(N)c(N(CC)C(=O)CSc2nnc(-c3ccco3)n2CC)c(=O)[nH]c1=O | . | 0.5% | -17.7 | . | 3.7%
C=CCn1c(-c2ccc(Cl)cc2)cnc1SC(C)C(=O)NC(N)=O (centres undefined) | 20.8 | ? | -73.8* | 7.8 | 8.4%
CSCCC(NC(=O)c1ccccc1Br)C(=O)NNC(=O)c1ccco1 (centres undefined) | . | 0.0% | ? | . | 0.0%
COc1ccccc1CNC(=O)CN1C(=O)CCc2cc(S(=O)(=O)N3CCOCC3)ccc21 | . | . | 3.0 | . | .
Cc1ccc(S(=O)(=O)n2ccc(-c3ccc(OCc4c(F)cccc4Cl)cc3)n2)cc1 | 3.6 | -109.5% | -21.3 | 1.4 | 9.28µM*
FC(F)(F)c1cc(Cl)c2nc(-c3ccco3)c(Cc3ccccc3C(F)(F)F)n2c1 | . | . | -66.0* | . | .
O=C(Cn1cnc2ccccc21)NC(c1ccccc1)c1ccccc1 | 30.1 | 3.7µM* | -20.0 | 6.4 | 4.15µM*
COc1cc(C(=O)NCC(c2ccco2)N2CCc3ccccc32)cc(OC)c1OC (centres undefined) | . | -17.1% | -18.7 | . | -14.0%
CCOC(=O)c1cc(S(=O)(=O)N2CCN(c3ccccc3)CC2)[nH]n1 | . | . | 3.9 | . | .
CC(C)(C)C(=O)NC1(C(F)(F)F)NC(=O)N(c2ccc(F)cc2)C1=O (centres undefined) | 20.9 | 11.7µM* | -17.5 | -1.3 | -12.0%
CCOC(=O)c1csc(COc2ccccc2Cl)n1 | 52.5* | 2.0% | 2.1 | 32.5* | 36.6%
O=C(COC(=O)C1CC1)Nc1ccc(Cl)cc1Cl | . | -16.0% | -23.4 | . | 10.8%
COc1ccc(NC(=O)CN(C)S(=O)(=O)c2ccc(Br)s2)cc1 | 23.5 | -25.4% | ? | 9.8 | -13.9%
O=C(CSc1cn(Cc2ccccc2)c2ccccc12)NCc1ccc(F)cc1 | -13.3 | 9.28µM* | 16.1 | -4.6 | ?
CCOC(=O)c1c(C)[nH]c(C)c1S(=O)(=O)N1CCCC(C(=O)N2CCN(c3cccc(C)c3C)CC2)C1 (centres undefined) | . | . | 13.0 | . | .
CC(=O)c1ccc2c(c1)N(CCCN1CCN(CCO)CC1)c1ccccc1S2 | . | 13.5µM* | . | . | 13.5µM*
c1ccc(-c2csc(N3CCCCCC3)n2)cc1 | + | -0.3% | 7.9 | 33.4* | 46.1%
CCc1ccc(N(CC(=O)NCC2CCCO2)C(=O)CCC(=O)Nc2nccs2)cc1 (centres undefined) | -6.0 | -13.5% | ? | -3.9 | ?
Fc1ccccc1COc1cccc(/C=N/n2cnnc2)c1 | 35.3 | . | -26.1 | -1.1 | 26.6%
CCCCCCCCCCSc1n[nH]c(N)n1 | 46.0 | 0.0% | 25.1 | 6.1 | 22.5%
COc1ccc(C2/C(=C(/O)c3cnn(-c4ccccc4)c3C)C(=O)C(=O)N2CCN(C)C)cc1OC (centres undefined) | . | . | 1.5 | . | .
CCC(=O)n1nc(-c2ccc(OC)cc2)nc1SC | 41.5* | -27.8% | 33.8 | 30.4* | 187.2%
